Consider five compounds from PubChem BioAssay.

Assay [1] in a line: Her2 expression decrease, cell viability multiplex – SKBR3 breast tumor cells, AlphaScreen, ATP viability, primary screen (AID 461).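 For Her2 level: lower value means less Her2 protein in the cells.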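 For viability: percent of carrier control wells set as 100% viability.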 As to conditions: SKBR3 Her2 protein level, 18-24 h, measured here: SKBR3 viability, ATP luminescence, at 10 µM.
The target of assay [2] is Receptor tyrosine-protein kinase erbB-2 (Homo sapiens) (UniProt P04626). Described as above. As to conditions: 18-24 h, at 10 µM, stronger effect = lower value.
Chain of Receptor tyrosine-protein kinase erbB-2 (Homo sapiens) (P04626 whole entry, looked up): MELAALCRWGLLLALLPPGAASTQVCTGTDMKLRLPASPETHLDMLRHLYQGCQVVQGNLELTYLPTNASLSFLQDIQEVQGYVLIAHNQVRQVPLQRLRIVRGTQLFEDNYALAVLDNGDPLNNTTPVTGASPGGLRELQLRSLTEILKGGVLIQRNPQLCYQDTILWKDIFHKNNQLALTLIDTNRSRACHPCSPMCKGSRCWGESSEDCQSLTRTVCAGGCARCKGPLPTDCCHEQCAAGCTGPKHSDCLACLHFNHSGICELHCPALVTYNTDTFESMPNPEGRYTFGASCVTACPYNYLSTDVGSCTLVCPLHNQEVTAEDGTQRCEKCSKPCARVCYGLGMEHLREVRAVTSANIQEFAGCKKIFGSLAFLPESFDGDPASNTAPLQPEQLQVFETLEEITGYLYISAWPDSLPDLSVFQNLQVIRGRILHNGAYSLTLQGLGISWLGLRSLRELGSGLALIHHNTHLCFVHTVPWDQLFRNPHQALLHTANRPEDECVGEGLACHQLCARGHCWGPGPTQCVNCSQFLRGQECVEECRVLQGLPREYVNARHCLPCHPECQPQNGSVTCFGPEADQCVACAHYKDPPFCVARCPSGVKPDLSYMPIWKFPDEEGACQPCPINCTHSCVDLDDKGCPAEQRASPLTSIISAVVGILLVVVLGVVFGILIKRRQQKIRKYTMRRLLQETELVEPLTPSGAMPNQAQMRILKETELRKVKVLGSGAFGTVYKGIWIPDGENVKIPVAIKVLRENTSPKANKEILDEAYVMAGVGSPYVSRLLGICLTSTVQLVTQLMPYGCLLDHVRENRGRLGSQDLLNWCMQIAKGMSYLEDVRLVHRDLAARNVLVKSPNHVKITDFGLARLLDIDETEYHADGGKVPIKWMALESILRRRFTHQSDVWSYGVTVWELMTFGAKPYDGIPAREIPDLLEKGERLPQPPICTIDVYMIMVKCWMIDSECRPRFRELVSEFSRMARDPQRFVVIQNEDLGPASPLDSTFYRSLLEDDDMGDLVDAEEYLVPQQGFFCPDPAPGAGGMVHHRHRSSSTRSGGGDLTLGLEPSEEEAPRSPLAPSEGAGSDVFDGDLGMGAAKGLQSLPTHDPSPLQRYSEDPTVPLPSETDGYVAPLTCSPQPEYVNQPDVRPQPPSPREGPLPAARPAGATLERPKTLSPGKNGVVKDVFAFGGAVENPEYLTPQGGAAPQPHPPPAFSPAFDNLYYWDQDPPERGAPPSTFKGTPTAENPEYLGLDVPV
The nature of assay [3]: reduced viability of SK-BR-3 breast cancer cells – cell-based, 24 h, human, pilot screen (AID 572;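 active = viability at or below 10% of carrier control in both of two separate runs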;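 note: compound exposure lasted between 18 and 24 h rather than exactly 24 h; 100% = carrier-treated control wells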). Conditions: SK-BR-3 viability, CellTiter-Glo luminescence, at 10 µM, stronger effect = lower value.
The nature of assay [4]: HUVEC growth inhibition – cell-based, human, primary screen (AID 575;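 active = viability at or below 30% in both replicate assays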;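 note: 100% = median of untreated cell wells with 0.1% DMSO on each plate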). As to conditions: HUVEC proliferation, CellTiter-Glo luminescence, 72 h; at 10 µM; stronger effect = lower value.
The nature of assay [5]: H69AR cell proliferation blockers – human, duplicate replicates, primary screen (AID 580;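 active = viability at or under a set limit in both replicates, limit being median viability minus 3 SD, cut at about 48% in these data, passing the limit was not always enough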;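 note: 100% = mean luminescence of untreated wells and 0% = no signal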). Conditions: H69AR lung tumor cells viability, ATP luminescence, 72 h; at 10 µM; stronger effect = lower value.
A short description of assay [6]: MRP1 drug-resistance reversers in H69AR cells – cell-based, doxorubicin co-treatment, pilot screen (AID 601;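 active = viability loss from added drug above about 55%, and viability with drug at most 40%, in both replicates, limit read from the data, passing the limit was not always enough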). As to conditions: CellTiter-Glo, 72 h, at 10 µM; for differential viability (reversal): stronger effect = higher value.
A short description of assay [7]: yeast transport mutant growth inhibition pilot in 384-well plates, post-Golgi transport modulator project (AID 636; in the data active = inhibition above about 31%). As to conditions: absorbance 615 nm, about 18 h, stronger effect = higher value.
A short description of assay [8]: growth suppression of yeast trafficking mutant, preliminary HTS, modulators of trafficking downstream of Golgi apparatus project, 1536-format plate, OD 615 nm (AID 637; in the data active = inhibition above about 30%). Conditions: yeast transport mutant growth, absorbance 615 nm, 18 h; stronger effect = higher value.
A short description of assay [9]: S. cerevisiae growth inhibition in permissive medium (OD615), pilot counter-assay for S. cerevisiae lifespan shortening project, permissive growth control (AID 705;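 active = growth inhibition above 25% in both replicates, a cutoff set 3 SD above the mean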). Conditions: OD615, 24 h, at 10 µM, stronger effect = higher value.
Assay [10] is described as follows: S. cerevisiae growth inhibition in restrictive medium, OD615, pilot screen, restrictive growth control, yeast lifespan reduction project (AID 706;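 active = growth inhibition above a set limit, 3 SD over mean compound inhibition, in both replicates, cut at about 43% in these data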;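 note: modified DeaD lifespan yeast strain shifted to restrictive glucose medium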). Conditions: OD615, 48 h, at 10 µM, stronger effect = higher value.
Assay [11] can be described thus: doxorubicin toxicity protection in MRP-1 cells – H69AR cells, CellTiter-Glo, duplicate, MRP-1 activator project, pilot screen (AID 807;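 active = viability increase at or above a cutoff of the median across tested compounds plus 3 SD, cut at about 8.5% in these data, passing the limit was not always enough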;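 note: compound pretreatment 18-22 h then 72 h combined with doxorubicin; 0% = doxorubicin alone and 100% = vehicle without doxorubicin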). Conditions: H69AR viability with doxorubicin, CellTiter-Glo luminescence; at 10 µM; stronger effect = higher value.
Assay [12] can be described thus: viability of HCT116 without oncogenic beta-catenin – human colon tumor cells, pilot screen (AID 823;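 active = cell viability at or below a set limit in both duplicate runs, the limit being the all-compound median minus 4 SD, cut at about 23% in these data, passing the limit was not always enough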;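 note: 0% = wells killed by 20 µM Hyamine and 100% = untreated DMSO cell wells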). As to conditions: HCT116 beta-catenin knockout viability, CellTiter-Glo, 60 h; at 10 µM; stronger effect = lower value.
Assay [13] in a line: viability of PTEN-null HCT116 cells – cell-based, HCT116 clonal line, CellTiter-Glo, pilot screen (AID 824;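 active = viability at or below 27.92% in each of two runs, the all-compound median minus 4 SD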;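 note: 0% = 20 µM Hyamine control and 100% = vehicle cell control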). Conditions: HCT116 PTEN-deleted viability, 60 h, at 10 µM, stronger effect = lower value.
The nature of assay [14]: RAM pathway blockade in budding yeast – dse1pr::URA3 reporter, 5-FOA selection, pilot screen (AID 869;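 active = inhibition over a set limit, the all-compound mean plus 3 SD, in both replicate runs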;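 note: 0% = DMSO wells with no growth and 100% = 10 µM 1-NA-PP1 with full growth; RAM network block rescues cells from 5-FOA so hits raise OD615 growth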). Conditions: S. cerevisiae dse1pr::URA3 5-FOA growth, OD615, 2 d; at 10 µM; stronger effect = higher value; strain carries analog-sensitive mutant Cbk1 kinase.
The nature of assay [15]: RAM signaling pathway blockade in yeast – S. cerevisiae, Pdr1DBD-CYC8 efflux-inhibited sensitized strain, primary screen (AID 1298;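 active = RAM network inhibition above 8.4% in each of two replicates, 3 SD over the compound average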;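 note: 0% = DMSO untreated cells without growth and 100% = 10 µM 1-NA-PP1 full growth; higher means more yeast growth rescued from 5-FOA killing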). As to conditions: S. cerevisiae cbk1-as DSE1-URA3 strain, 5-FOA growth OD615, 2 d; at 50 µM; stronger effect = higher value.
Setting [16] is: H69AR cells + 2 uM doxorubicin, measured here: viability with 2 uM doxorubicin, stronger effect = lower value.
[17] abbreviates: H69AR cells, compound alone cytotoxicity.

Structures are written as SMILES. Records with an inconclusive call do not appear. Activity calls are given as the source filed them.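 Rule for the calls, unless noted: active = Her2 level under about 52% in both replicate screens, with viability over 70% of control (limit read from the data); inconclusive = Her2 under the limit in one screen only, or viability under 70%; inactive = Her2 level above the set limit.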

Consider `CCCC(=O)NCCc1cc2c(C)ccc(C)c2[nH]c1=O`, for which the viability in [1] was 106%; in [3], 106% (inactive); in assay [4] it was 110% (inactive); in assay [5] it was 98.8% (inactive); in assay [6] (setting [16]), 86.7%; in assay [6] (setting [17]), 98.8%. For the same compound, the figures for the viability in assay [12] and in assay [13] were 111% (inactive) and 103% (inactive), respectively. Also, the Her2 level in assay [2] is 93% (inactive). Also, in assay [6] (H69AR cells + 2 uM doxorubicin), the differential viability (reversal) is 12.1% (inactive). The inhibition in assay [7] was -5.6% (inactive); in assay [8], 9.33% (inactive); in [14] it was 0.625% (inactive). Further, the growth inhibition in assay [9] is -4.56% (inactive); in [10] it was -10.1% (inactive). The viability increase in assay [11] is -0.5% (inactive). In addition, in [15], the RAM network inhibition was 0.95% (inactive).

Regarding `CC1CN(c2ccc(Oc3ccccc3)cc2)c2nc3c(c(=O)n(CC(N)=O)c(=O)n3C)n2C1` (stereo not given), the viability in assay [1] was 107%; in assay [3], 107% (inactive); in assay [4], 77.5% (inactive); in assay [5] it was 79.1% (inactive); in assay [6] (setting [16]), 74.4%; in assay [6] (setting [17]) it was 79.1%. The viability in [12] was 104% (inactive); in assay [13], 94.4% (inactive). Besides, the Her2 level in [2] was 101% (inactive). Also, the differential viability (reversal) in [6] (H69AR cells + 2 uM doxorubicin) is 4.74% (inactive). The inhibition in [7] was -4.67% (inactive); in assay [8], -5.17% (inactive); in [14], 2.65% (inactive). Besides, the values for the growth inhibition in [9] and in [10] were -3.86% (inactive) and 6.34% (inactive), respectively. Besides, the viability increase in [11] is -3.54% (inactive). Also, the RAM network inhibition in assay [15] is 6.01% (inactive).

In the case of `COC(=O)C1=C(C)NC(C)=C(C(=O)OC)C1C1CC=CCC1` (stereo not given), the viability in assay [1] is 85%; in [3], 85% (inactive); in assay [4], 75.4% (inactive); in [5], 100% (inactive); in [6] (setting [16]), 77.1%; in assay [6] (setting [17]), 100%. In addition, the viability is 90.4% (inactive) in assay [12] and 87.1% (inactive) in assay [13]. For the same compound, the Her2 level in assay [2] is 90.5% (inactive). Also, the differential viability (reversal) in [6] (H69AR cells + 2 uM doxorubicin) is 23.3% (inactive). In addition, the values for the inhibition in assay [7], in assay [8] and in [14] were -0.91% (inactive), 6.89% (inactive) and 2.73% (inactive), respectively. In addition, the growth inhibition in assay [9] is -3.42% (inactive); in assay [10], -21.7% (inactive). Besides, in [11], the viability increase was -4.18% (inactive). Also, the RAM network inhibition in [15] is 8.09% (inactive).

`COc1cc(C(=O)N2c3ccccc3CC2C)cc(OC)c1OC` (stereo not given): the viability in assay [1] is 102%; in assay [3], 102% (inactive); in assay [4], 88.8% (inactive); in assay [5], 81.8% (inactive); in [6] (setting [16]), 91.3%; in assay [6] (setting [17]) it was 81.8%. Moreover, the results for the viability in assay [12] and in [13] were 87.4% (inactive) and 83.8% (inactive), respectively. Further, the Her2 level in [2] was 81.5% (inactive). Moreover, the differential viability (reversal) in assay [6] (H69AR cells + 2 uM doxorubicin) is -9.55% (inactive). The values for the inhibition in assay [7], in assay [8] and in [14] were -4.59% (inactive), -3.33% (inactive) and 0.67% (inactive), respectively. Further, the figures for the growth inhibition in assay [9] and in [10] were -3.11% (inactive) and -16.6% (inactive), respectively. In [11], the viability increase is -4.64% (inactive). Moreover, the RAM network inhibition in [15] is 6.34% (inactive).

As to `c1nc(NCC2CCCO2)c2[nH]cnc2n1` (stereo not given), the viability is 83.5% in [1]; 83.5% (inactive) in [3]; 93.4% (inactive) in assay [4]; 91.1% (inactive) in [5]; 83.3% in assay [6] (setting [16]); 91.1% in assay [6] (setting [17]). In addition, the viability in assay [12] was 100% (inactive); in [13] it was 99.7% (inactive). The Her2 level in [2] is 91.5% (inactive). Besides, the differential viability (reversal) in assay [6] (H69AR cells + 2 uM doxorubicin) is 7.82% (inactive). Further, the inhibition in [7] was -1.84% (inactive); in assay [8], 4% (inactive); in [14] it was 1.3% (inactive). The growth inhibition in assay [9] is -10% (inactive); in assay [10], -5.46% (inactive). Besides, the viability increase in assay [11] is 0.98% (inactive). In addition, in assay [15], the RAM network inhibition is 1.7% (inactive).
